# Gli-Sufu block – Gli-Sufu pathway antagonists, primary screen, luciferase luminescence, Sufu-KO-LIGHT cells, uHTS; Sufu-KO-LIGHT fibroblasts, Gli luciferase reporter luminescence; inhibition, % at 5 µM; actives 0.74% (n = 340,000); AID 588413, 2011;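 active = inhibition above about 55%, limit read from the data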
# NCOA2 inhibitor – inhibition of GAL4-SRC2 driven luciferase reporter, primary screen, SRC2 inhibitor project, cell-based, luminescence. Nuclear receptor coactivator 2 (Homo sapiens), Q15596. HEK293 GAL4-SRC2 luciferase reporter. inhibition, % at 9 µM. actives 0.17% (n = 370,000). AID 651957, 2012;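 active = inhibition above the mean inhibition of all tested compounds plus 3 SD, set per campaign, cut at about 52% in these data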
# LRH-1 inv ag – LRH-1 (NR5A2) inverse agonists, primary screen, cell-based, luminescence, HEK293T, StAR-luciferase reporter | AID 602396, 2012 | inhibition, % at 3.6 µM | LRH-1 transfected, 24 h | actives 0.13% (n = 360,000) | Nuclear receptor subfamily 5 group A member 2 (Homo sapiens), O00482;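 active = inhibition above the mean inhibition of all tested compounds plus 3 SD, cut at about 73% in these data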
# SRC1 inh – SRC1 coactivator transcriptional activity inhibitors, primary screen, cell-based, luminescence; HEK293 GAL4-SRC1 luciferase reporter; Nuclear receptor coactivator 1 (Homo sapiens), Q15788; AID 588354, 2011; actives 0.12% (n = 360,000); inhibition, % at 3.6 µM;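 active = inhibition above the campaign mean plus 3 SD, with each screening campaign given its own cutoff, cut at about 60% in these data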
# NCOA3 inh – SRC3 coactivator transcriptional activity inhibitors, primary screen, cell-based, luminescence. Nuclear receptor coactivator 3 (Homo sapiens), Q9Y6Q9. HEK293 GAL4-SRC3 luciferase reporter. inhibition, % at 3.6 µM. actives 0.17% (n = 360,000);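 active = inhibition above a per-campaign cutoff, the mean of all compounds plus 3 SD, cut at about 60% in these data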;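 note: higher means less SRC3-driven luciferase light from the GAL4 reporter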
# NR2F2 inh – NR2F2 transcriptional activity inhibitors, primary screen, cell-based, luciferase reporter, HEK293T, luminescence. COUP transcription factor 2 (Homo sapiens), P24468. inhibition, % at 8.6 µM. HEK293T NGFI-A luciferase reporter. actives 0.7% (n = 370,000);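 active = inhibition above a per-plate cutoff, mean inhibition of test wells between control levels plus 3 SD, cut at about 38% in these data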;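 note: cells cotransfected with COUP-TFII expression vector driving the NGFI-A reporter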
# VP16 Luc counter – Gal4-VP16 luciferase reporter inhibitors, counter-screen for COUP-TFII antagonist project, cell-based, luminescence, HEK293. inhibition, % at 8.5 µM. shares compounds with NR2F2 inh. AID 687007, 2013. actives 25% (n = 2,500); in the data active = inhibition above about 13%
# NR2F2 inh conf – NR2F2 transcriptional activity inhibitors, confirmation, cell-based, luciferase reporter, HEK293, triplicate; shares compounds with NR2F2 inh; HEK293 NGFI-A luciferase reporter, luminescence; inhibition, % at 8.5 µM; actives 45% (n = 2,500); AID 687008, 2013;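 active = mean inhibition over three repeats above a set limit taken from the earlier primary screen, cut at about 38% in these data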
# Numbers stand for hits; - = inactive; . = no result shown. Hits are enriched below; roughly 1.3% of the tested compounds scored in any of these assays.
SMILES,Gli-Sufu block,NCOA2 inhibitor,LRH-1 inv ag,SRC1 inh,NCOA3 inh,NR2F2 inh,VP16 Luc counter,NR2F2 inh conf
COc1ccc(CN2CCN(C(=O)c3ccc(S(=O)(=O)N4CCCCCC4)cc3)CC2)cc1F,-,-,-,-,-,53,-,-
CSCCC(NS(=O)(=O)c1ccc(Cl)cc1)C(=O)OCC(=O)NC1CC1 (centres undefined),-,-,-,-,-,-,.,.
COc1cc(C(C)=O)ccc1OCC(=O)Nc1ccc(C)c(S(=O)(=O)N2CCCCCC2)c1,-,-,-,-,-,47.2,-,-
c1ccc(Nc2nc(NCc3ccco3)c3ccccc3n2)cc1,56,-,-,-,-,53,-,-
COc1ccc(CCNC(=O)c2ccc(CS(=O)(=O)c3ccc(Cl)cc3)o2)cc1OC,-,-,-,-,-,48.6,-,-
CCCCOc1ncnc2c1[nH]c1ccccc12,-,-,-,-,-,49,-,-
CC(C)(C)c1ccc(-c2nnc3n2N=C(c2ccc4ccccc4c2)CS3)cc1,.,-,.,.,.,-,.,.
O=C(NCc1cccs1)C1CCN(S(=O)(=O)c2ccc([N+](=O)[O-])cc2)CC1,.,-,.,.,.,-,.,.
COc1ccc(CCNC(=O)[C@H](C)N2C(=O)N3CCc4c([nH]c5ccccc45)[C@@]3(C)C2=O)cc1OC,-,-,-,-,-,-,.,.
O=S(=O)(c1ccc(CN2CCOCCOCCN(Cc3ccc(S(=O)(=O)C(F)(F)F)cc3)CCOCC2)cc1)C(F)(F)F,.,.,.,.,.,62,-,-
COc1ccc(CNC(=O)Cc2nn(C)c(=O)c3ccccc23)cc1,-,-,-,-,-,49.1,-,-
CCOC(=O)N1CCN(C(=O)c2ccc3c(c2)N(C)C(=O)/C(=C\c2ccc(OCC)c(OC)c2)S3)CC1,-,-,-,-,-,51,-,-
COC(=O)[C@@]12CCCCC3=C1N(CCC3)C(=O)[C@H]2CC(=O)NCc1ccc(C)o1,.,-,.,.,.,-,.,.
COc1ccc(S(=O)(=O)N2CCOCC2)cc1NC(=O)CCNC(=O)c1ccc(Cl)cc1,-,-,-,-,-,-,.,.
COc1ccc(-c2c[n+]3c(n2-c2ccc(C)cc2)CCCCC3)cc1,78.9,-,-,-,-,71.5,-,60.6
CC1(C(=O)Nc2cccc(C#N)c2)CCN1C(=O)Cc1ccc(-c2ccccc2)cc1 (centres undefined),.,-,-,-,-,52,-,-
CCC(CO)Oc1cc(NCc2ccccc2O)c2ncn(C(C)C)c2c1 (centres undefined),-,-,-,-,-,43,-,40
COc1ccc2[nH]c3c(c(=O)c2c1)CCCC3,.,-,-,-,-,-,.,.
Cc1nn(-c2ccccc2Cl)c(Cl)c1/C=N/Nc1nc2ccccc2s1,86,81,-,67,79,86,88,102
CN(Cc1ccccc1)C(=O)c1ccc(NC(=O)Cc2cccc(NC(=O)C3CCCN(C(=O)CCc4ccccc4)C3)c2)cc1 (centres undefined),-,-,-,-,-,43.9,-,-
CC1CCN(c2ncnc3ccccc23)CC1,-,-,-,-,-,45,-,-
COc1cccc(CN(C)C(=O)c2cccc(S(=O)(=O)N3CCN(c4ccccc4)CC3)c2)c1OC,-,-,-,-,-,52,-,-
